Results: PubChem BioAssay (NCI)
The panel holds about 83,000 compounds, 20% with a hit somewhere; the sample as a whole holds those more often.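 For each line, cells grew in 96-well plates with the test compound present at a single concentration for 48 hours.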 The source made the active and inactive calls. How the source made its calls: active means growth percent below 10; inactive means the rest.

tested on: MDA-MB-468 breast; experiment: NCI-60 one-dose screen, 48 h (100 = growth as untreated, 0 = no growth, -100 = all killed); settings: 10 µM unless noted

SMILES	growth
Cc1n[nH]c(C)c1-c1c(C)n[nH]c1C	-0.751% (active)
CC1Cc2c(Cl)ncnc2N(C)c2ccc(F)cc21 (stereo not given)	64.5% (inactive)
Nc1ccc2c(c1)C(=O)c1cc(Cl)c(Cl)cc1-2	89.9% (inactive)
c1ccc(C(Nc2ccccn2)(c2ccccc2)c2ccccc2)cc1	52.7% (inactive)
O=C(NCCc1ccccc1)/C(=C\c1ccc(Cl)cc1Cl)NC(=O)c1ccccc1	95.1% (inactive)
O=[N+]([O-])c1ccc(Sc2ccncn2)c([N+](=O)[O-])c1	24% (inactive)
O=C(O)c1ccc(-n2cc(/C=N/Nc3ccc(Cl)cc3)c(-c3ccc(F)c(F)c3)n2)cc1	83.2% (inactive)
S=c1nc2oc(-c3ccccc3)c(-c3ccccc3)c2c(/N=C\c2ccco2)[nH]1	91.6% (inactive)
S=c1c2ncccc2c(-c2ccccn2)nn1Cc1ccccn1	111% (inactive)
COc1ccc(-c2cc(-c3ccc(N(C)C)cc3)nc(NC(=O)c3cccnc3)n2)cc1	106% (inactive)
CC1=NC2=NN3C(=NN2C(c2ccccc2)=C1)N=NC(c1ccc(Br)cc1)=C3c1ccc(Br)cc1	105% (inactive)
COC(=O)[C@]1(CCSC)N[C@H](c2cn(-c3ccccc3)nc2C)[C@@H]2C(=O)N(c3ccc(C)cc3)C(=O)[C@@H]21	127% (inactive)
Oc1ccc2ccccc2c1/C=N\Nc1ccccn1	-19.3% (active)
Cc1ccc(-c2nc(N3CCN(C(=O)Nc4ccc(Cl)c(C(F)(F)F)c4)CC3)c3ccccc3n2)cc1	77.2% (inactive)
CC1OC(n2c3ccccc3c3c4c(c5c6ccccc6[nH]c5c32)C(=O)N(CCN[C@@H]2CCC[C@H]2N)C4=O)CC(O)C1O (stereo not given in full)	-26.9% (active)
